Test results as given in ChEMBL document CHEMBL4513216, “Probing the Open Global Health Chemical Diversity Library for Multistage-Active Starting Points for Next-Generation Antimalarials” (ACS Infect Dis, 2020).
About 2,700 (4%) of roughly 68,000 compounds showed an effect of 50% or more. This is one part of a sample in which strong results are shown more often than they occur.

test system: Plasmodium berghei; assay: Screen against P. berghei liver stage (PbLuc), transformed with Luciferase, at 2uM; assay type: functional, HepG2; conditions: tested at 2 uM

| Structure (SMILES) | INHIBITION |
| --- | --- |
| N#Cc1ccc(C(=O)N2CC(c3nc(-c4ncccn4)no3)C2)cc1 | 11.43% |
| CC(=O)N1C(CN2CCCC2)C[C@@H]2CN(C(=O)c3ccoc3)CC[C@@H]21 (some centres not stated) | 4% |
| CC(C)(C)C(=O)N1CCC(n2cc(C3(O)CCCC3)nn2)CC1 | -21.47% |
| Cc1n[nH]c(C2CN(CC(=O)NCCC3=CCCCC3)CCO2)n1 (configuration not stated) | 1.27% |
| NCCO[C@H]1C[C@@H](O)C12CCN(Cc1c(F)cccc1F)CC2 | 2.9% |
| CCc1cc(CNC(=O)N(C2CC2)C(C)c2ccco2)on1 (configuration not stated) | -27.89% |
| CCCN1CCN(C(=O)c2ccc3ccccc3n2)[C@H]2CS(=O)(=O)C[C@H]21 | 57.21% |
| Cc1cc(C(=O)N2CCCC2c2c(C)nn(C)c2C)no1 (configuration not stated) | 43% |
| Cc1nc(C2CCCN(C(=O)c3ccco3)C2)no1 (configuration not stated) | 51.32% |
| Cc1nnc(NC(=O)CN2CCc3c(nc(C4CC4)n3C)C2)s1 | 51.94% |
| OC(c1ccccn1)C1CCN(Cc2cc3n(n2)CCCNC3)CC1 (configuration not stated) | -29.69% |
| O=S(=O)(NC1CCCN(c2ncccn2)C1)N1CCCCCC1 (configuration not stated) | -56.93% |
| Cc1cc(NCc2cc3n(n2)CCCN(S(C)(=O)=O)C3)ncn1 | -14.84% |
| Cc1cn2nc(N3CCCC3C(=O)N3CCSCC3)sc2n1 (configuration not stated) | 55.36% |
| Cc1cnc2n(c1=O)CC(C(=O)Nc1ccccc1Cl)CS2 (configuration not stated) | -51.94% |
| O=C(c1ccccc1)N1CCN(CC2CCOc3ccccc3C2)CC1 (configuration not stated) | 1.88% |
| CC(C)Oc1cccc(C(O)CNC(=O)CCc2ccncc2)c1 (configuration not stated) | -32.28% |
| COCC(=O)N1CCCC(C(=O)N(C)CCn2ccnc2C)C1 (configuration not stated) | 46.04% |
| O=C(c1ccncc1)N1CCC2(CC1)C(=O)Nc1ccccc12 | 49.25% |
| CCn1nc(C)c(-c2cncn2Cc2ccccc2CN(C)C)c1C | 17.29% |
| CCNC(=O)C1CCN(c2nc(-c3ccco3)nc3c2CCNCC3)C1 (configuration not stated) | 40.47% |
| Cc1ncsc1CCN(C)C(=O)C(c1cccnc1)N1CCOCC1 (configuration not stated) | -13.13% |
| C[S+]([O-])c1nncn1CC(=O)c1ccc2c(c1)CCO2 (configuration not stated) | -0.75% |
| CCc1nnc(CN2CCOC(Cn3cc(C)cn3)C2)o1 (configuration not stated) | -50.23% |
| Cc1cc(CN2CCc3nn(C)c(=O)cc3C2)on1 | -2.31% |
| Cc1cnc(CN(Cc2ccc(Cl)s2)C2CCN(C)C2)o1 (configuration not stated) | 14.83% |

| Structure (SMILES) | INHIBITION |
| --- | --- |
| Cc1nc2c(c(=O)[nH]1)CN(Cc1ccc3c(c1)CCCN3C)CC2 | 30.25% |
| O=C(c1cc(COc2ccc3c(c2)OCO3)[nH]n1)N1CCSCC1 | 14.46% |
| c1ccc(Cn2cc(CNCC3CCCN3c3cccnn3)cn2)cc1 (configuration not stated) | 62.46% |
| COCC1Cn2nnc(-c3cnn(C)c3)c2CN1Cc1ccsc1 (configuration not stated) | 33.14% |
| N#Cc1ccc(OC2CCN(CC(=O)NCC3CCCO3)CC2)cc1 (configuration not stated) | -27.4% |
| COc1ccc(CC2CN(C(=O)c3coc(C)n3)CCO2)cc1 (configuration not stated) | -10.03% |
| O=C(NCCCNC(=O)C1CCC1)NCCn1cccc1 | 7.33% |
| NC(=O)c1cccc(CC2CCN(C(=O)CO)C2)c1 (configuration not stated) | -5.6% |
| CN1CCCCC1Cc1nc2c(cc1C(N)=O)CCC2 (configuration not stated) | 62.39% |
| FC(F)(F)C1CCc2nnc(CNCc3ccsc3)n2C1 (configuration not stated) | -14.84% |
| CC(NC(=O)CCCc1nc(C(C)(C)C)no1)c1nnc2n1CCC2 (configuration not stated) | 19.04% |
| O=C(NCCn1ccnc1)N1CCN(c2nccs2)CC1 | -16.42% |
| Cc1nc(CN2CC(Cc3ccccc3)CC2=O)no1 (configuration not stated) | -12.68% |
| O=C(O)c1c(-c2cncnc2)ncc2c1CCN(Cc1cccnc1)C2 | 11.98% |
| Cc1ncc(CNC2CCCN(Cc3noc(C4CC4)n3)C2)s1 (configuration not stated) | 18.46% |
| CN(C)C(=O)COCc1cncc2c1CCN(Cc1cnn(C)c1)C2 | 14.91% |
| O=C(c1ccccc1O)N1CCN(C(=O)C2CCC2)CC1 | 51.31% |
| N#Cc1ccc(N2CCCN(CC(=O)N3CCOCC3)CC2)cc1 | -45.9% |
| CCN(Cc1cnn(C)c1)C[C@H]1CC[C@@H](Cc2ccc(OC)nc2)O1 | -6.22% |
| COCC(=O)NCCn1ccc2c(OC)cccc21 | 50.32% |
| CN1CCN(C2COC3(CCN(Cc4ccsc4)CC3)C2)CC1 (configuration not stated) | -0.38% |
| Cc1csc(CN(C)C(=O)Nc2cc(F)cc(N3CCCC3)c2)n1 | 0.12% |
| COCC1CN(C(=O)Nc2cc(Cl)cc(Cl)c2)CCO1 (configuration not stated) | 13.12% |
| CC1CN(CC(=O)NCCc2ccncc2)Cc2ccccc2O1 (configuration not stated) | 11.9% |
| Cc1cc(C(=O)NCc2cnn(C)c2C)nc(N2CCCCCC2)n1 | -5.59% |
| COc1cc(CNCC(C)O)cc(Cl)c1OCc1ccc(C)cc1 (configuration not stated) | 44.51% |
